# Compound activity deposited in PubChem BioAssay by National Center for Advancing Translational Sciences (NCATS).
# LmPK inhibitor: blocks Leishmania mexicana pyruvate kinase activity; purified LmPK, Kinase-Glo ATP luminescence, 1 h; Potency, µM (top dose mostly 57.5 µM), for the others: at the highest dose activity change, negative = inhibition, actives largely listed as inhibitors; 290,000 tested, 0.37% active; Q27686
#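 ATP generated from ADP (0.1 mM) and PEP (0.5 mM) by 0.1 nM LmPK over 1 h at room temperature (pH 7.2 imidazole buffer) was detected by coupled luciferase luminescence. Values were normalized to uninhibited and no-enzyme wells.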
# RE007 growth inh: less growth of the S. pombe RE007 Vpr strain; S. pombe RE007 Vpr strain, BacTiter-Glo ATP luminescence, 24 h; Potency, µM (doses to about 92.2 µM), inactives show top-dose activity change, negative = less growth, most hits filed as inhibitors; 360,000 tested, 0.21% active; active means well fitted falling curve with a large enough effect; inconclusive means small, poorly fitted or top-dose-only effect; inactive means no such curve, though single readings can be large or run the other way; further: nearly all actives have a fitted effect of over 50% in size
#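 Fission yeast RE007 carrying one integrated HIV-1 vpr copy, seeded at OD 0.01 in PMG+AL medium with 23 nL pinned compound. Grown 24 h at 30 degrees; viability read by BacTiter-Glo luminescence after 5 min.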
# FBPA Giardia inh: Giardia lamblia aldolase inhibition. 290,000 tested, 0.71% active. purified Giardia FBPA. A8B2U2. Potency, µM (highest dose often 59.6 µM), for the others: at the highest dose activity, negative = inhibition, hits mostly inhibitors. AID 2451; further: nearly all actives have a fitted effect of over 55% in size
# Target sequence (A8B2U2 whole entry, looked up): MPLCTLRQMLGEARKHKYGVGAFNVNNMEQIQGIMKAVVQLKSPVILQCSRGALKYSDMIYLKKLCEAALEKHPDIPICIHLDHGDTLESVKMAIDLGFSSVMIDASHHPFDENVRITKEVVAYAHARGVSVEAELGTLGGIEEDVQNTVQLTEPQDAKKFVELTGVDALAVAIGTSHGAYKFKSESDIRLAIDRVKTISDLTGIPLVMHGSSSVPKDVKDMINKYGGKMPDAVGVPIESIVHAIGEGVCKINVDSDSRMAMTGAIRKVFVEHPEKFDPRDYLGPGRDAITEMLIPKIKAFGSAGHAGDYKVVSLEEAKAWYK
#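 Giardia FBPA (40 nM reagent) was preincubated 10 min at RT with compound (up to 57.5 uM final), then substrate plus GAPDH/TPI/NAD/arsenate coupling system with diaphorase/resazurin was added; resorufin fluorescence (525/598 nm) was read after 20 min.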
# Tb PYK inh: T. brucei pyruvate kinase inhibition; TbPYK enzyme, Kinase-Glo Plus ATP luminescence, 45 min; Potency, µM (titrated, usually from 76.8 µM), for inactives: at the top dose activity, negative = inhibition, most hits filed as inhibitors; 410,000 tested, 0.12% active; AID 624173; Q57TT1; further: nearly all actives have a fitted effect of over 50% in size
#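 TbPYK + substrate in 50 mM TEA pH 7.2, 100 mM KCl, 10 mM MgCl2, 0.05% BSA, 0.01% Tween-20; cpd pinned; ADP 130 uM final; 45 min RT; Kinase-Glo Plus 10 min; luminescence endpoint.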
# * marks the source's active call; other numbers are inactive results; ? = inconclusive; / = no result shown; [ ] = dose if it differs, or a comment. In the library only some 0.95% were active in any assay of this set; here they are far more common. Unless noted, the call rests on the fitted dose curve; in most records, active means well fitted curve in the direction sought with a large enough effect; inconclusive means small, poorly fitted or top-dose-only effect, or another doubt; inactive means no such curve, though single readings can be large; an effect the other way counts as inactive or inconclusive. On the % scale 0 is the no-effect control and ±100 the full control effect; potency means the concentration at half of the fitted maximal effect.
SMILES,LmPK inhibitor,RE007 growth inh,FBPA Giardia inh,Tb PYK inh
CCc1ccc(CNC(=O)C2CCCN(c3nnc(C)c4c(C)n(-c5ccc(OC)cc5)nc34)C2)cc1 (stereo unspecified),/,/,/,1%
O=C(O)C1CSC(c2coc3ccccc3c2=O)N1 (stereo unspecified),-2%,40µM*,-10%,-11%
Cc1ccsc1CN(Cc1ccco1)c1cnc(S(C)(=O)=O)nc1C(=O)Nc1ccc(Cl)cc1,/,/,/,2%
O=c1oc(-c2ccc(C(F)(F)F)cc2)nn1Cc1cc(Cl)ccc1O,/,/,-8%,/
COc1ccc2nc(N3CCCCC3)c(C#N)cc2c1,-3%,?,18µM*,-5%
CCc1sc(C(C2C(=O)CC(C)(C)CC2=O)C2C(=O)CC(C)(C)CC2=O)cc1[N+](=O)[O-],-1%,0%,14%,25µM*
COc1cccc(OC)c1-c1cc(C(=O)NC2(C(=O)O)C3CC4CC(C3)CC2C4)nn1-c1ccnc2cc(Cl)ccc12 (stereo unspecified),/,/,/,-9%
Oc1ccc(/C=C/c2ccc3ccccc3n2)cc1,7.1µM*,?,-19%,?
COc1ccc(-c2nc3cnc(N4CCNCC4)nc3n(CCc3ccccc3)c2=O)cc1,/,/,-1%,1%
O=C(NN=C1CCCC1)c1n[nH]c2c1CCCC2,28µM*,-14%,0%,-11%
COc1cc(C(=O)ON=C2C=C(C)C(=O)C(C)=C2)cc(OC)c1OC,1%,-2%,?,-5%
COc1ccccc1C1Nc2cccc3cccc(c23)N1,0%,7.1µM*,?,-9%
O=C(O)c1ccccc1SC1CC(=O)N(c2ccccc2)C1=O (stereo unspecified),-3%,10µM*,6%,1%
Oc1cc2c(cc1O)[C@H]1c3ccccc3CN[C@@H]1CC2,4.5µM*,/,-22%,/
NCCc1cc(O)c(O)cc1O,/,6%[18.4 µM],5.6µM*,?
Cn1cnc(S(=O)(=O)N2CCCC(C(=O)NCc3ccccc3)C2)c1 (stereo unspecified),/,/,/,-1%
CN(C)c1ccnc(C(=O)O)c1,0%,8%,-2%,0%
S=c1[nH]nc(-c2ccco2)n1-c1ccc(Cl)cc1,18µM*,4%,1%,?
Cc1ccccc1NC(=S)c1nc2ccccc2[nH]1,-6%,?,?,-2%
COc1cc(OC)c(OC)cc1/C=N/n1c(-c2n[nH]c3c2CCC3)n[nH]c1=S,-20%,20%,-19%,2.5µM*
CN1C(=O)C(=Cc2ccc(N3CCCCC3)o2)C(=O)N(C)C1=S,-3%,19%,2%,-14%
COc1cccc(N/C=C/C(=O)c2ccc(Br)cc2)c1,/,9%,/,-4%
O=C(CSC1=NS(=O)(=O)c2ccccc21)Nc1ccccc1,22µM*,-25%,-20%,?
CCCOC(C(=O)OC1CCN(C)CC1)(c1ccccc1)c1ccccc1,/,/,/,8%
COc1ccc(OC)c(/C=N/n2c(-c3n[nH]c4c3CCC4)n[nH]c2=S)c1,-10%,3%,-20%,3.5µM*
SMILES,LmPK inhibitor,RE007 growth inh,FBPA Giardia inh,Tb PYK inh
NC(N)=NS(=O)(=O)c1ccc(NC(=S)NC(=O)c2ccc(Br)cc2)cc1,6%,8%,-14%,1%
CCOC(=O)c1ccc(NC2=CC(=O)C(=O)c3ccccc32)cc1,-6%,-13%,/,2%
Nc1ccc(N2CCCCCC2)cc1,?,/,11µM*,/
COc1ccc(/C=N/n2c(-c3n[nH]c4c3CCC4)n[nH]c2=S)cc1,-19%,0%,-6%,?
Nc1ccc(N2CCN(c3ccc(F)cc3)CC2)cc1,3%,-16%,2%,-16%
O=C1c2ccccc2-c2nnc(-c3ccc(F)cc3)cc21,5µM*,-23%,-3%,?
Cc1ccc(-c2c(C(=O)N3CCN(c4cccc(C)c4)C(C)C3)oc(=O)c3ccccc23)cc1 (stereo unspecified),/,/,/,-1%
C[C@H](CN1c2ccccc2Sc2cccnc21)N(C)C,/,/,/,-10%
CN1CCN(c2ncc3nc(-c4ccc(F)cc4)c(=O)n(Cc4cccs4)c3n2)CC1,/,/,-1%,/
CC1CCC(C(=O)O)NC1c1ccc(C#CCN(C)C)cc1 (stereo unspecified),/,/,0%[12.9 µM],/
Nc1ccc2c(c1)C(=O)C(=O)c1ccccc1-2,?,25µM*,?,?
COc1ccc(C2C(=O)N(C3CCCCC3)CC(=O)N2CCc2ccc(OC)c(OC)c2)cc1 (stereo unspecified),/,/,/,3%
Cc1[nH][nH]c(=O)c1C(c1ccc(-c2cccc(Cl)c2)o1)c1c(C)[nH][nH]c1=O,3%,-8%,5µM*,?
Cc1ccc(-n2nnc(-c3nccn3C)n2)cc1,14µM*,?,1%,?
CN1c2ccsc2/C(=N/Nc2ccccc2)CS1(=O)=O,-1%,45µM*,-12%,-13%
COc1ccc(CCN2C(=O)C=CC2=O)cc1OC,/,5.6µM*,/,?
O=C1[O][Sb-]23[O]C(=O)C([O]2)C2[O][Sb-]4([O]C(=O)C([O]4)C1[O]3)[O]C2=O,/,/,/,3%
COc1ccc(CCn2c(-c3ccc(C(C)(C)C)cc3)n[nH]c2=S)cc1OC,0%,2%,-6%,14µM*
CO/N=C(\C(=O)N[C@@H]1C(=O)N2C(C(=O)[O-])=C(C[n+]3cccc4c3CCCC4)CS[C@H]12)c1csc(N)n1,/,/,/,-14%
O=Nc1c(O)c2ccccc2c2ccccc12,/,45µM*,/,0%
CCC(N)CCc1c[nH]c2ccccc12 (stereo unspecified),/,/,/,-9%[157 µM]
C/C(=C\C(=S)Nc1ccccc1)Nc1ccc2ccccc2c1,-4%,?,2µM*,10%
CCOC(=O)CC(=O)CSc1nc2ccc(C)cc2cc1C#N,20µM*,-11%,-17%,?
CCOC(=O)C1CCN(c2ccc(-c3cccs3)nn2)CC1,14µM*,?,3%,?
CCCCC[C@H](O)/C=C/[C@@H]1[C@@H](C/C=C\CCCC(=O)O)[C@H](O)C[C@H]1O,/,/,-1%,/
COc1cccc(C(=O)Nc2cccc(OCC(=O)O)c2)c1,35µM*,-11%,2%,-19%
